According to PubChem BioAssay:
Active and inactive are the calls of the source.

Columns and labels:
[1] = anti-His antibody binders, primary screen, artefact control for SMM control protein annotation, biochemical, small-molecule microarray, 635 nm fluorescence (AID 1128); conditions: anti-His Alexa647 antibody binding, higher = more signal;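 further: score merges feature fluorescence with signal-to-noise for each printed compound spot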
[2] = system: Human papillomavirus type 1a E7 protein (residues 1-88); assay: HPV1a E7 small-molecule binders, primary screen, biochemical, small-molecule microarray, residues 1-88, 635 nm (AID 1129); conditions: small-molecule microarray binding, fluorescence 635 nm; higher = more signal
[3] = molecular target: Focal adhesion kinase 1 (Homo sapiens) (UniProt Q05397); assay: small-molecule microarray binders of FAK, primary screen, biochemical, 635/667 nm fluorescence, BSA, DTT (AID 1130); conditions: PTK2 binding, 635 nm fluorescence, higher = more signal;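 further: composite of spot emission at 667 nm and signal to noise over triplicate slides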
[4] = system: Fibrinogen (Alexa647-labelled); assay: fibrinogen binders on compound microarrays, profiling panel, artefact control for SMM control-protein annotation, biochemical, small-molecule microarray, 635/667 nm fluorescence (AID 1131); conditions: fibrinogen-A647 binding fluorescence, higher = more signal;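 further: z-score merges 667 nm fluorescence with per-spot signal-to-noise over triplicate slides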
[5] = molecular target: Follistatin (Homo sapiens) (UniProt P19883); assay: follistatin binders on small-molecule microarrays, primary screen, biochemical, small-molecule microarray, 635/667 nm fluorescence (AID 1132); conditions: FST binding, 635 nm fluorescence, higher = more signal
[6] = molecular target: Fibroblast growth factor 2 (Homo sapiens) (UniProt P09038); assay: FGF2 binders on small-molecule microarrays, primary screen, biochemical, small-molecule microarray, 635/667 nm fluorescence (AID 1133); conditions: small-molecule microarray binding, FGF2, fluorescence 635/667; higher = more signal
[7] = mitochondrial membrane potential change in A549 cells, profiling panel, cell-based, JC-1 fluorescence, basal, 24 h, 100 nL (AID 1138); conditions: higher = more signal;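 further: A549 lung adenocarcinoma cells under basal conditions with no added stimulus; test concentration not given here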
Lefty1 = Lefty1 binders on small-molecule microarrays, primary screen, biochemical, small-molecule microarray, 635/667 nm fluorescence (AID 1139); conditions: small-molecule microarray binding, fluorescence 635/667; higher = more signal
[8] = system: wheat germ agglutinin (Triticum aestivum), Alexa647-labelled; assay: wheat germ agglutinin binders on compound microarrays, profiling panel, artefact control for SMM control-protein annotation, biochemical, small-molecule microarray, 635/667 nm fluorescence (AID 1140); conditions: WGA-A647 binding, 635 nm fluorescence, higher = more signal;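 further: score merges 667 nm feature emission with signal to noise over triplicate slides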
[9] = molecular target: Luciferin 4-monooxygenase (Photinus pyralis) (UniProt P08659); assay: firefly luciferase enzyme inhibitors, primary screen, biochemical, luminescence, purified enzyme, 2006 set (AID 1141); conditions: SteadyGlo luminescence, 30 min, higher = more signal, called active from +8 up or from −8 down;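 further: cell-free assay with purified firefly luciferase at 100 ng per well in PBS; test concentration not given here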
Luciferin 4-monooxygenase (Photinus pyralis), sequence (P08659 whole entry, looked up): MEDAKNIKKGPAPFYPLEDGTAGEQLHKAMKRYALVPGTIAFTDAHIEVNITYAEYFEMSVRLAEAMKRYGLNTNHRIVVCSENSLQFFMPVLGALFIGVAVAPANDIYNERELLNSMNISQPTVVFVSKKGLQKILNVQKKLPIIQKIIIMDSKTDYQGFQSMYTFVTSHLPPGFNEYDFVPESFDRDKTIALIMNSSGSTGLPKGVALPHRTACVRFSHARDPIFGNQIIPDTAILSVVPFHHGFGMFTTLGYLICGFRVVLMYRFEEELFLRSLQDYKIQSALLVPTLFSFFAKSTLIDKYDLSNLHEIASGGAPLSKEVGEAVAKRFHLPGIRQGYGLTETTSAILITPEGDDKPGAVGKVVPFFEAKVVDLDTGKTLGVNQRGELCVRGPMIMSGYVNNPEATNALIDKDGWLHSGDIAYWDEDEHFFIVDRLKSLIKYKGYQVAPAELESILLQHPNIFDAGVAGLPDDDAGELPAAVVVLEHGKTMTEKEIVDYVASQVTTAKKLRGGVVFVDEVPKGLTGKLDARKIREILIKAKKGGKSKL

Follistatin (Homo sapiens), sequence (P19883 whole entry, looked up): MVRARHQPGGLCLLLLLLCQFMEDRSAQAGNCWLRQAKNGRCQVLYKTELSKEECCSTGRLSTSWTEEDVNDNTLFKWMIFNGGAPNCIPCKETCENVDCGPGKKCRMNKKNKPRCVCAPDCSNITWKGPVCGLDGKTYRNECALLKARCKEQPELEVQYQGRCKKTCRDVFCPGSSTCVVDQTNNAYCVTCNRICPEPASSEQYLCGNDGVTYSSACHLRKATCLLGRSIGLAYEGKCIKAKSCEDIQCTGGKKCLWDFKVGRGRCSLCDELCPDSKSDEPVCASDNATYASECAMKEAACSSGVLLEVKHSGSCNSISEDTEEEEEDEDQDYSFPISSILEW
Focal adhesion kinase 1 (Homo sapiens), sequence (Q05397 whole entry, looked up): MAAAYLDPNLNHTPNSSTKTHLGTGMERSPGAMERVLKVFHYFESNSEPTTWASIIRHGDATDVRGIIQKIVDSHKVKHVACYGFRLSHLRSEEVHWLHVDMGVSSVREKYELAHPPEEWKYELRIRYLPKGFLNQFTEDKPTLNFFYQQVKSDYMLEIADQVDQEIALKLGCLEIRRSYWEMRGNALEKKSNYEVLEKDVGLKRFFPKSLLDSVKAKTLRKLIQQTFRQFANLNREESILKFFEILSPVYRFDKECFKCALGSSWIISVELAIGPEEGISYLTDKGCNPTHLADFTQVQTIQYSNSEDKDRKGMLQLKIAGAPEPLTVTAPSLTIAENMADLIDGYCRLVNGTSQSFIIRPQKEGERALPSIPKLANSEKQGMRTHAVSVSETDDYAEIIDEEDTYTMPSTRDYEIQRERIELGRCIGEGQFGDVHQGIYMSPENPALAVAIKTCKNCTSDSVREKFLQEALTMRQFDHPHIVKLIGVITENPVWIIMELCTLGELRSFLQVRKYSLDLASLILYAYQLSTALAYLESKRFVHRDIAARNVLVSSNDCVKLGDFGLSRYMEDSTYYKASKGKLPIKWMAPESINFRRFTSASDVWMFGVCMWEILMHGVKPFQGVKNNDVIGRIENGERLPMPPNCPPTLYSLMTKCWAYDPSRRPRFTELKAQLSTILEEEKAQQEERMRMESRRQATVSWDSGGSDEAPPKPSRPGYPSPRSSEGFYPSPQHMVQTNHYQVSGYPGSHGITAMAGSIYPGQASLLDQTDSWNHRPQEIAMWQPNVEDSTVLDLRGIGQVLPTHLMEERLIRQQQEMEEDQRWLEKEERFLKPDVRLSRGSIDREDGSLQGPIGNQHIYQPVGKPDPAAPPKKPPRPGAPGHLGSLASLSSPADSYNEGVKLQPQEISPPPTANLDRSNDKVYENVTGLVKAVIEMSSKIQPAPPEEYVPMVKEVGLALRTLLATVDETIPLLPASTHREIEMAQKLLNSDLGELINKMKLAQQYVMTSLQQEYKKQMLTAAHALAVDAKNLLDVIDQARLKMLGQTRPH
Fibroblast growth factor 2 (Homo sapiens), sequence (P09038 whole entry, looked up): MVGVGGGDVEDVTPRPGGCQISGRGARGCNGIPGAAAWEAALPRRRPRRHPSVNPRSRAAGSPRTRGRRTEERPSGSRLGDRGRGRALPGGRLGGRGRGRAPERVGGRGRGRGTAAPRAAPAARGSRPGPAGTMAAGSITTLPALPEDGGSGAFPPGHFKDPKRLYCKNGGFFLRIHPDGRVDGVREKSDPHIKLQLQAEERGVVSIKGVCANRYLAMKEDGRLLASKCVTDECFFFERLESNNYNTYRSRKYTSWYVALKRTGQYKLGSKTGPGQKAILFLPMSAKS

| SMILES | composite z-score [1] | composite z-score [2] | composite z-score [3] | composite z-score [4] | composite z-score [5] | composite z-score [6] | z-score [7] | composite z-score (Lefty1) | composite z-score [8] | z-score [9] |
| --- | --- | --- | --- | --- | --- | --- | --- | --- | --- | --- |
| COC(=O)[C@@]1(Cc2ccccc2CN=[N+]=[N-])N=C(c2ccc(OCCCO)cc2)O[C@H]1c1ccccc1CN=[N+]=[N-] | -0.242 | 0.113 | -0.198 | -0.819 | -0.261 | -0.167 | -0.546 | -1.09 | 0.495 | -2.23 (inactive) |
| C=CCC(OC(C)=O)[C@@H]1[C@@H](N(Cc2cc3ccccc3o2)C(=O)c2ccc(-c3ccccc3)cc2)c2cc(OCCCO)ccc2N1C(=O)Cc1ccc(OC)cc1 (stereo not given in full) | -0.289 | -0.27 | -0.19 | 0.457 | 0.453 | 0.245 | 0.64 | 0.16 | 0.307 | -0.189 (inactive) |
| C=C(/C(=C/C[C@H](OC(=O)c1ccncc1)c1cccc(OCCO)c1)c1cnc2ccccc2c1)C(C)C | 0.291 | 0.952 | 0.807 | 0.247 | 1.46 | 1.85 | 0.945 | 1.6 | 1.33 | -0.799 (inactive) |
| C=C/C=C/[C@@H]1C(=C)CN([C@@H](Cc2ccccc2)C(=O)OC)[C@H]1[C@@H](O)Cc1ccccc1 | 0.507 | 1.07 | 0.507 | 0.807 | 0.818 | 0.227 | 0.718 | 0.446 | 0.635 | -0.053 (inactive) |
| C=C(COC)C(=O)CC[C@H](OC(=O)c1cccnc1)c1ccc(CO)o1 | 0.784 | 0.113 | -0.163 | 0.978 | 1.34 | 1.26 | -0.595 | 1.15 | 0.264 | -0.721 (inactive) |
| C=CCNC(=O)[C@@H]1[C@H]2C(=O)O[C@H](c3ccccc3)[C@H](c3ccccc3)N2[C@H](c2ccc(OCCO)cc2)[C@@]12C(=O)N(C(=O)OCCOC)c1ccc(C#CCCO)cc12 | 0.32 | 1.17 | 1.12 | 0.736 | 1.33 | 0.482 | -0.295 | 1.1 | 0.719 | -11.1 (active) |
| C=C(/C(=C/C[C@H](OC(=O)c1ccncc1)c1ccccc1OCCO)c1cnc2ccccc2c1)C(C)C | 1.23 | 1.22 | 0.374 | 0.958 | 1.39 | 1.42 | 0.707 | 1.39 | 0.846 | -0.177 (inactive) |
| COCCCNC(=O)[C@@]1(Sc2ccc(C)cc2)CC(=O)N(C(C)C)[C@@H]1c1ccc(CO)cc1I | -0.578 | 0.569 | -0.0285 | -0.491 | -0.035 | -0.335 | -0.0858 | -0.21 | 0.271 | 0.805 (inactive) |
| COCCOC(=O)N1C(=O)[C@@]2(c3cc(C#CC4(O)CCCCCC4)ccc31)[C@H](c1ccc(OCCO)cc1)N1[C@H](c3ccccc3)[C@H](c3ccccc3)OC(=O)[C@H]1[C@@H]2C(=O)Nc1nc2ccccc2s1 | 1.08 | 1.13 | 0.2 | 0.688 | 1.27 | 1.65 | -2.33 | 1.38 | 0.708 | -2.55 (inactive) |
| [N-]=[N+]=NCc1ccccc1C[C@]1(C(=O)N2CCOCC2)COC(c2ccc(OCCCO)cc2)=N1 | 2.22 | 1.19 | 0.168 | 0.695 | 0.234 | -0.309 | 2.41 | -0.346 | 1.01 | -1.21 (inactive) |
| O=C1OCCC=C[C@H]2OC34C=CCN(c5ccc(Cl)cc5)C(=O)[C@H]3N(CCCCCCO)C(=O)[C@@H]4C12 (stereo not given in full) | -0.6 | -0.611 | -0.469 | -1.17 | -0.841 | -1.12 | 2.21 | -0.831 | -0.533 | -1.65 (inactive) |
| COCCOC(=O)N1C(=O)[C@@]2(c3cc(C#CC4(O)CCCCCC4)ccc31)[C@H](C(=O)N1CCN(c3ncccn3)CC1)[C@H]1C(=O)O[C@H](c3ccccc3)[C@H](c3ccccc3)N1[C@@H]2c1ccccc1OCCO | 1.29 | 1.18 | 1.1 | 0.821 | 1.28 | 1.37 | -1.04 | 0.883 | 0.321 | -0.348 (inactive) |
| COc1cccc(/C=C(\C#N)C(=O)Nc2c(C)n(C)n(-c3ccccc3)c2=O)c1 | 0.352 | 0.0072 | 0.268 | 0.85 | 0.346 | 0.365 | 0.697 | 0.363 | 0.713 | 0.109 (inactive) |
| C=CCN1C(=O)[C@]2(O[C@H](CCO)[C@@H]([Si](C)(C)c3ccc(OC)cc3)[C@@H]2C)c2cc(NC(=O)c3ccc(OC)cc3)ccc21 | 1.17 | 0.668 | 0.241 | 0.318 | 1.36 | 1.21 | -1 | 1.03 | 0.286 | -0.772 (inactive) |
| COc1ccc(C(O)C2C=CC3C(=O)N(c4ccccc4)C(=O)C3N2Nc2ccccc2F)cc1 (stereo not given) | 2.35 | 1.18 | 0.616 | 0.918 | 0.244 | -0.276 | -0.652 | -0.2 | 0.265 | 1.31 (inactive) |
| CCC(CC)C(O)C1C=CC2C(=O)N(c3ccccc3)C(=O)C2N1Nc1ccc([N+](=O)[O-])cc1 (stereo not given) | 0.838 | 1.23 | 1.19 | 0.895 | 0.081 | -0.348 | -1.38 | 0.138 | 1.11 | 1.14 (inactive) |
| COC(=O)[C@@]1(Cc2ccccc2)[C@H]2c3cc(C(=O)N4CCCC4)n(CCSCCO)c3C[C@H]2CN1C(=O)c1ccccc1 | 2.38 | 1.21 | 0.776 | 0.975 | 0.337 | 0.101 | 0.451 | 0.0341 | 0.844 | 0.103 (inactive) |
| CN1C(=O)C2C=CC(C(O)c3cc(C(F)(F)F)cc(C(F)(F)F)c3)N(Nc3ccccc3)C2C1=O (stereo not given) | 0.581 | 0.737 | 0.99 | -0.35 | -0.101 | -0.419 | 0.587 | 0.302 | 0.225 | 0.787 (inactive) |
| CCCNC(=O)[C@@]1(C)c2ccccc2C(=O)N(Cc2ccccc2)[C@H]1c1ccc(CO)cc1 | 1.8 | 0.0323 | 1.28 | -0.872 | -0.571 | -0.258 | 1.03 | -0.975 | -0.231 | -1.18 (inactive) |
| C=C(CCCC)C(=O)CC[C@H](OC(C)=O)c1ccc(OCCO)cc1 | 1.45 | -0.957 | 0.0145 | 0.431 | -0.243 | -0.271 | 0.208 | 0.108 | 0.359 | -0.66 (inactive) |
| CC=CC(O)C1C=CC2C(=O)NC(=O)C2N1Nc1ccccn1 (stereo not given) | 1.41 | 0.497 | 0.381 | 0.657 | 1.02 | 0.352 | 0.514 | 0.585 | 0.0489 | -0.0429 (inactive) |
| COCCOC(=O)N1C(=O)[C@@]2(c3cc(C#CC4=CCCCC4)ccc31)[C@H](c1ccc(O)cc1)N1[C@H](c3ccccc3)[C@H](c3ccccc3)OC(=O)[C@H]1[C@@H]2C(=O)NC[C@H](O)c1ccccc1 | 1.13 | 1.22 | 0.26 | 0.813 | 1.22 | 0.685 | -1.14 | 0.858 | 0.781 | -1.08 (inactive) |
| COCCOC(=O)N1C(=O)[C@@]2(c3ccccc31)[C@H](c1ccccc1OCCO)N1[C@H](c3ccccc3)[C@H](c3ccccc3)OC(=O)[C@H]1[C@@H]2C(N)=O | 1.93 | 1.18 | 0.502 | 0.955 | 1.4 | 1.57 | -0.206 | 1.01 | 0.64 | 0.0559 (inactive) |
| O=C1[C@@H]2[C@@H](CC(COc3ccccc3)=C3[C@@H](CCc4ccccc4)OB(O)C[C@@H]32)C(=O)N1Cc1ccccc1 | -0.147 | 0.871 | 0.034 | 0.0907 | 0.445 | 0.161 | 1.83 | 0.212 | 0.344 | -1.06 (inactive) |
